The test system of one assay is RARb:RXRa (NR concentration 270 nM, RXRa partner concentration 90 nM). Put plainly: PBM binding z-score (relative to random genomic background probes); higher = stronger binding; sequences stand for … in GC…GCGATTGACAGCGTAGAATGAAGG
The method, boiled down: (§1)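 Binding buffer was PBS pH 7.4 with 2% milk, 0.02% Triton X-100, 1 mM DTT, 0.2 mg/mL BSA and 0.4 mg/ml salmon testes DNA. In it, ligand-free nuclear receptor dimers were incubated 1 h on custom Agilent 4×180K protein-binding microarrays carrying double-stranded probes. Antibodies against each partner (one per run) detected binding, and z-scores were calculated against random background probes after regression normalization of scanned fluorescence.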
Consider TTACCAAGGTGAGCTGAGCTCGTTGATCCAACTC, for which the PBM binding z-score is 0.907.

The sequence AGAACGAGGGCAATAAGTTGATAGCACGGGTGGC gave a PBM binding z-score of 1.84.

CGTCAAAGATCAACTAAGGTAACGTAAAGCACGC: the PBM binding z-score amounted to 0.548.

Consider AGAACGAGGGCAAGCTGAGTTGATAGCAGAGTAG, for which the PBM binding z-score was determined as 2.46.

TTACCAAGGTGAAGGGTCGTTGATGCACGCCTTG: the PBM binding z-score was 2.08.

The sequence CCGACTGGGGCAGAACGGTTACCATACCATCCGG showed a PBM binding z-score of 0.227.

For the sequence TCATATAGGTGAATGCTAGGTGAAAGTCCGATCT, the PBM binding z-score was 1.22.

In turn, TGGCCTAGGTCATTGGGCCAGTATAGTACGCATC registered a PBM binding z-score of 3.72.

The sequence TCTTGTAGGTCAAGCAGGTTAAGAAAGCCTGAGT had a PBM binding z-score of 4.34.

In turn, ATCGAAAGGTCGAGGTGATTATAGAGAAAGGGAA registered a PBM binding z-score of 4.2.

Consider CGAACGAGGGCATGGGTTGATAGCAAATGCCGAT, for which the PBM binding z-score was determined as 2.05.

Sequence TTATATAGGTAAACAGGTGAAAGTCCGTAAGTTA had a PBM binding z-score of 0.687.

Regarding CCTACTGGGCCAAAAAGGTCATTGAGGCCGATAA, the PBM binding z-score is 3.8.

On to CCTACTGGGCCAAAGGTCATTCATTCCAATGCTC, for which the PBM binding z-score came out at 4.46.

In the case of TAGCCTACGTCAGATCGGGCCAGTATACGCTATA, the PBM binding z-score is -0.507.

In turn, ATCTCTAGGAAACAAGTTCAGTGAAAGAGAGGAC returned a PBM binding z-score of 1.17.

CCAACTAGGTCAGAACAGGACAGTGAAGGATGAT displayed a PBM binding z-score of 2.98.

CCGACTGCGGCATAAGGTTACCATAAGCCAGCCC returned a PBM binding z-score of 0.791.

A further assay has as its system RARb homodimer (NR concentration 270 nM). The assay is described as above. The method, boiled down:
as §1
For CTCGAAAGGTCGGTTGAGGTGAGAATACGGATAA, the PBM binding z-score came to 2.21.

As for TCTGCTAGGTCAGCTGGTCAGCTAACGAGCTGCC, the PBM binding z-score is 2.62.

GCTTGTAGATCATGGTTAAGAAAGACTAAGCTAA: the PBM binding z-score is -0.707.

For the sequence TCTGCTAGGTCAGTTTGTCAGCTAACGAGCTGCC, the PBM binding z-score was 1.74.

As to TCATATAGGTAAATGCTAGTTGAAAGTCCGATCT, the PBM binding z-score was -0.114.

For TCTCGGAGGACACGTAAGGTCAGAGCTCGACATC, the PBM binding z-score came out at 4.02.

Regarding ATGTCTAGGTAAAGATAGTTCAGTGAATGCAAAT, the PBM binding z-score came out at 0.94.

The sequence TATACAGGGTCAAAGTCCAGAGTACGAATGTCGA yielded a PBM binding z-score of 3.51.

The sequence GGAACCAGGGCAAGTTGATAGCAGAGTTTGATGG gave a PBM binding z-score of 1.71.

CCTAGCAGGCCAGGGTCACTGAAGCATTTCGCTT gave a PBM binding z-score of 2.95.

Take CGTCCAAGGTCAATGCTAGGACAGTGAAAGCATT: the PBM binding z-score was 4.05.

Turning to CCTACTGGGCCATTCATAGGTCATTGATCATATG, the PBM binding z-score turned out to be 2.77.

For CGAACTAGGTGATCCAGGACAGTGAATACATTGA, the PBM binding z-score was found to be 0.12.

On to ACTAGCAGGTCAAGTTTGGGTCACTCAAACAAAG, for which the PBM binding z-score turned out to be 4.03.

As to TCTCGTAGATCAAGCAGGTTAAGAAAGCCTGAGT, the PBM binding z-score was -0.357.

Regarding GCTGCTAGGTCAGTTTGGTCAGCTAACGGGTACG, the PBM binding z-score is 2.43.

For CCTACTGGGCCATCAGATCATTGATATCAACGTT, the PBM binding z-score was -0.087.

Consider CCGAGTGGGGCAGAAAGGTTACCATACCATCCGG, for which the PBM binding z-score came to 2.09.

In the case of AGTCAAAGTTCACTAGGTAACCTAAGATTCAGCT, the PBM binding z-score turned out to be 3.75.

TCTAGCAGGCCCGAGGGTCACTCAAGAGGTACGG: the PBM binding z-score was 2.43.

Regarding TCGACTAGGTTACCAATGGGGCATTCAGCTTTCT, the PBM binding z-score was 1.02.

In turn, GCGACTGGGGCATCAGCAGGTTAGCATAACTTAA yielded a PBM binding z-score of 0.258.

With TTACCAAGGTGAGCTGAGCTCGTTGATCCAACTC, the PBM binding z-score is -0.157.

With AGAACGAGGGCAATAAGTTGATAGCACGGGTGGC, the PBM binding z-score was 1.11.

In the case of CGTCAAAGATCAACTAAGGTAACGTAAAGCACGC, the PBM binding z-score stood at 0.577.

For the sequence AGAACGAGGGCAAGCTGAGTTGATAGCAGAGTAG, the PBM binding z-score was 1.06.

In turn, TTACCAAGGTGAAGGGTCGTTGATGCACGCCTTG gave a PBM binding z-score of 1.79.

As for CCGACTGGGGCAGAACGGTTACCATACCATCCGG, the PBM binding z-score was found to be 0.0428.

As for TCATATAGGTGAATGCTAGGTGAAAGTCCGATCT, the PBM binding z-score amounted to 0.945.

TGGCCTAGGTCATTGGGCCAGTATAGTACGCATC displayed a PBM binding z-score of 2.71.

For TCTTGTAGGTCAAGCAGGTTAAGAAAGCCTGAGT, the PBM binding z-score amounted to 3.48.

With ATCGAAAGGTCGAGGTGATTATAGAGAAAGGGAA, the PBM binding z-score turned out to be 2.72.

CGAACGAGGGCATGGGTTGATAGCAAATGCCGAT: the PBM binding z-score was 1.27.

For TTATATAGGTAAACAGGTGAAAGTCCGTAAGTTA, the PBM binding z-score was 0.827.

For the sequence CCTACTGGGCCAAAAAGGTCATTGAGGCCGATAA, the PBM binding z-score was 4.37.

With CCTACTGGGCCAAAGGTCATTCATTCCAATGCTC, the PBM binding z-score turned out to be 4.47.

For TAGCCTACGTCAGATCGGGCCAGTATACGCTATA, the PBM binding z-score was -0.763.

On to ATCTCTAGGAAACAAGTTCAGTGAAAGAGAGGAC, for which the PBM binding z-score stood at 1.32.

Turning to CCAACTAGGTCAGAACAGGACAGTGAAGGATGAT, the PBM binding z-score stood at 2.43.

CCGACTGCGGCATAAGGTTACCATAAGCCAGCCC returned a PBM binding z-score of 0.92.

A further assay has as its system RARg:RXRa (NR concentration 270 nM, RXRa partner concentration 90 nM). The assay is described as above. The essentials:
as §1
The sequence CTCGAAAGGTCGGTTGAGGTGAGAATACGGATAA returned a PBM binding z-score of 3.

Consider TCTGCTAGGTCAGCTGGTCAGCTAACGAGCTGCC, for which the PBM binding z-score was 3.42.

With GCTTGTAGATCATGGTTAAGAAAGACTAAGCTAA, the PBM binding z-score is -0.198.

TCTGCTAGGTCAGTTTGTCAGCTAACGAGCTGCC displayed a PBM binding z-score of 1.84.

In turn, TCATATAGGTAAATGCTAGTTGAAAGTCCGATCT registered a PBM binding z-score of 0.306.

As for TCTCGGAGGACACGTAAGGTCAGAGCTCGACATC, the PBM binding z-score was determined as 3.53.

As to ATGTCTAGGTAAAGATAGTTCAGTGAATGCAAAT, the PBM binding z-score was found to be 0.598.

The sequence TATACAGGGTCAAAGTCCAGAGTACGAATGTCGA returned a PBM binding z-score of 5.73.

In the case of GGAACCAGGGCAAGTTGATAGCAGAGTTTGATGG, the PBM binding z-score was determined as 1.17.

For the sequence CCTAGCAGGCCAGGGTCACTGAAGCATTTCGCTT, the PBM binding z-score stood at 3.32.

CGTCCAAGGTCAATGCTAGGACAGTGAAAGCATT displayed a PBM binding z-score of 5.76.

With CCTACTGGGCCATTCATAGGTCATTGATCATATG, the PBM binding z-score turned out to be 2.41.

CGAACTAGGTGATCCAGGACAGTGAATACATTGA: the PBM binding z-score worked out at 0.151.

ACTAGCAGGTCAAGTTTGGGTCACTCAAACAAAG came in with a PBM binding z-score of 7.23.

Turning to TCTCGTAGATCAAGCAGGTTAAGAAAGCCTGAGT, the PBM binding z-score is -0.372.

GCTGCTAGGTCAGTTTGGTCAGCTAACGGGTACG gave a PBM binding z-score of 2.29.

Regarding CCTACTGGGCCATCAGATCATTGATATCAACGTT, the PBM binding z-score is 0.0829.

CCGAGTGGGGCAGAAAGGTTACCATACCATCCGG gave a PBM binding z-score of 1.63.

Take AGTCAAAGTTCACTAGGTAACCTAAGATTCAGCT: the PBM binding z-score came to 5.2.

In turn, TCTAGCAGGCCCGAGGGTCACTCAAGAGGTACGG showed a PBM binding z-score of 2.27.

The sequence TCGACTAGGTTACCAATGGGGCATTCAGCTTTCT returned a PBM binding z-score of 1.16.

Turning to GCGACTGGGGCATCAGCAGGTTAGCATAACTTAA, the PBM binding z-score came out at 0.506.

As for TTACCAAGGTGAGCTGAGCTCGTTGATCCAACTC, the PBM binding z-score was -0.164.

AGAACGAGGGCAATAAGTTGATAGCACGGGTGGC came in with a PBM binding z-score of 1.23.

CGTCAAAGATCAACTAAGGTAACGTAAAGCACGC: the PBM binding z-score is 0.743.

Turning to AGAACGAGGGCAAGCTGAGTTGATAGCAGAGTAG, the PBM binding z-score was determined as 1.53.

Consider TTACCAAGGTGAAGGGTCGTTGATGCACGCCTTG, for which the PBM binding z-score is 2.19.

In the case of CCGACTGGGGCAGAACGGTTACCATACCATCCGG, the PBM binding z-score was -0.0938.

With TCATATAGGTGAATGCTAGGTGAAAGTCCGATCT, the PBM binding z-score is 1.54.

TGGCCTAGGTCATTGGGCCAGTATAGTACGCATC registered a PBM binding z-score of 3.81.

As for TCTTGTAGGTCAAGCAGGTTAAGAAAGCCTGAGT, the PBM binding z-score is 4.8.

ATCGAAAGGTCGAGGTGATTATAGAGAAAGGGAA: the PBM binding z-score worked out at 4.24.

CGAACGAGGGCATGGGTTGATAGCAAATGCCGAT had a PBM binding z-score of 1.31.

Sequence TTATATAGGTAAACAGGTGAAAGTCCGTAAGTTA yielded a PBM binding z-score of 0.632.

In turn, CCTACTGGGCCAAAAAGGTCATTGAGGCCGATAA had a PBM binding z-score of 4.72.

With CCTACTGGGCCAAAGGTCATTCATTCCAATGCTC, the PBM binding z-score amounted to 5.99.

In the case of TAGCCTACGTCAGATCGGGCCAGTATACGCTATA, the PBM binding z-score is -0.503.

ATCTCTAGGAAACAAGTTCAGTGAAAGAGAGGAC had a PBM binding z-score of 1.

As to CCAACTAGGTCAGAACAGGACAGTGAAGGATGAT, the PBM binding z-score worked out at 2.41.

CCGACTGCGGCATAAGGTTACCATAAGCCAGCCC yielded a PBM binding z-score of 0.306.

Source of the values: the supplement of paper PMC6555819.
